Reference: ChEMBL document CHEMBL3988442, “University of Dundee, Small-Polar-MMV Screening Library” (2021)
Among all 38,000 compounds or so, about 1,200 (3.2%) showed an effect of 50% or more. The median lay at about -58%. Many of the other results were omitted from the sample, so strong results are more common in it than they were.

Test system: Plasmodium falciparum
Test: Calibr Malaria Delayed Death Assay SOP
Format: functional, organism-based
Set-up: scale not given: in the data most compounds retested in dose-response had high values
Details: concentration 4.99e-06 (unit not given; other assays of the set use mol/L)

**Q.** For `CCc1nc(C)c(C(=O)N[C@@H]2c3ccccc3C[C@@H]2O)o1`, which “Percent Effect” value is on record?
**A.** -65.76%

**Q.** For `Cc1nn(C)c(Oc2ccc(Cl)cc2)c1CN1CCC(CN)C1` (stereo unspecified), which “Percent Effect” value is on record?
**A.** 92.45%

**Q.** `CCOc1ccccc1N(C)Cc1nccn1C` was tested. Which “Percent Effect” value did it give?
**A.** 20.26%

**Q.** `CCc1ccccc1CNC(=O)CNCC(F)(F)F` was tested. Which “Percent Effect” value did it give?
**A.** -137.2%

**Q.** Which “Percent Effect” value does the source give for `CC(NCc1cnc(N2CCOCC2)nc1)c1ccc(Cl)s1.Cl` (stereo unspecified) here?
**A.** -27.68%

**Q.** How did the “Percent Effect” value turn out when `COc1cc(F)ccc1C(C(=O)O)N(C)CCN1CCOCC1` (stereo unspecified) was run?
**A.** 79.89%

**Q.** Which “Percent Effect” value does the source give for `CC(C)NC(=O)NC[C@H]1C[C@@H]2CCN1C[C@@H]2CN(C)c1ccccc1` here?
**A.** -39.27%

**Q.** `NC(=O)N1Cc2nccn2CC(Cn2ncccc2=O)C1` (stereo unspecified) was tested. Which “Percent Effect” value did it give?
**A.** -152.6%

**Q.** `Clc1cc(NCc2nccs2)nc2[nH]ccc12` was tested. Which “Percent Effect” value did it give?
**A.** -79.81%

**Q.** How did the “Percent Effect” value turn out when `CCOC(=O)[C@H]1[C@@H](O)C(=O)N(C)C12CCN(C(=O)C(CC)CC)CC2` was run?
**A.** -15.32%

**Q.** Which “Percent Effect” value does the source give for `CCOc1ccc(CNC(C)c2cccc(S(=O)(=O)NC)c2)cc1` (stereo unspecified) here?
**A.** 46.18%

**Q.** How did the “Percent Effect” value turn out when `N#CCCN(Cc1ccccn1)C(=O)c1cccc(CN2CCCC2)c1` was run?
**A.** -57.26%

**Q.** Which “Percent Effect” value does the source give for `O=C(NC1CC1)C1CNCCN1C(=O)CCOc1ccccc1` (stereo unspecified) here?
**A.** -111.6%

**Q.** For `CC(C)(C(=O)NCC1CCN(Cc2ncc[nH]2)C1)c1ccccc1` (stereo unspecified), which “Percent Effect” value is on record?
**A.** -18.61%

**Q.** How did the “Percent Effect” value turn out when `O=C(CN1CCC(c2nnc(C(F)(F)F)o2)CC1)Nc1cccc(Cl)c1` was run?
**A.** -52.49%

**Q.** Which “Percent Effect” value does the source give for `CC(=O)c1cccc(OCc2cc(C(=O)N3CCCCO3)n[nH]2)c1` here?
**A.** -55.13%

**Q.** Which “Percent Effect” value does the source give for `NC1(C(=O)NCC2CCCN(Cc3ccccc3F)C2)CCCC1` (stereo unspecified) here?
**A.** 85.42%

**Q.** For `CN1CC2(CCN(c3ncnc4c3CCNC4)CC2)OC1=O`, which “Percent Effect” value is on record?
**A.** -26.92%

**Q.** How did the “Percent Effect” value turn out when `COc1cccc(CN2CCC3(CC(Nc4ccncn4)C3)C2)c1F` (stereo unspecified) was run?
**A.** -62.87%

**Q.** Which “Percent Effect” value does the source give for `CCC1CN(C(=O)c2ccc(O)c(C)c2)CCN1C(C)C` (stereo unspecified) here?
**A.** -125.9%

**Q.** How did the “Percent Effect” value turn out when `Cc1noc(Cl)c1CCC(=O)N1CCN(c2ccccc2)CC1` was run?
**A.** 51.57%

**Q.** Which “Percent Effect” value does the source give for `COCc1ncc(CN2CCC(Oc3ccc(OC)cc3)CC2)cn1` here?
**A.** -166.1%

**Q.** Which “Percent Effect” value does the source give for `Cn1cc(C2CCCN2C(=O)CCCOc2ccc(F)cc2)cn1` (stereo unspecified) here?
**A.** -105.8%

**Q.** Which “Percent Effect” value does the source give for `CNC(=O)c1cn2cc(-c3cccc(Cl)c3)n(CC3CC3)c(=O)c2n1` here?
**A.** 19.26%

**Q.** For `O=C(CN(CC1CCC1)CC(F)(F)F)N1CCCC1`, which “Percent Effect” value is on record?
**A.** -123.3%

**Q.** `FC(F)(F)c1cccc(OC2CCN(Cc3ncc[nH]3)CC2)c1` was tested. Which “Percent Effect” value did it give?
**A.** -24.7%

**Q.** How did the “Percent Effect” value turn out when `O=c1c(CN2CCCCCC2)coc(O)c1CN1CCOCC1` was run?
**A.** -41.33%

**Q.** Which “Percent Effect” value does the source give for `c1ccc(-c2cc(CN3C[C@@H]4CC[C@H](C3)N(CC3CC3)C4)on2)cc1` here?
**A.** 16.35%

**Q.** With `COc1ccc(CCN(C)C(=O)CN2C(=O)OC[C@@H]2C(C)C)cc1OC` as the compound, how does the “Percent Effect” value read?
**A.** -25.4%

**Q.** `COc1ccccc1CNC(C)c1ccc2[nH]c(=O)[nH]c2c1` (stereo unspecified) was tested. Which “Percent Effect” value did it give?
**A.** -107.7%

**Q.** `CN1CCN(c2ccc(NC(=O)c3ccoc3)c(C(F)(F)F)c2)CC1` was tested. Which “Percent Effect” value did it give?
**A.** -45.74%

**Q.** How did the “Percent Effect” value turn out when `Cc1cccc(OC2CCN(C(=O)c3ccc4ncsc4c3)CC2)n1` was run?
**A.** -115.6%

**Q.** For `Cc1cc(NCCN)nc(-c2ccccc2O)n1`, which “Percent Effect” value is on record?
**A.** 78.32%

**Q.** With `O=C(NC[C@H]1CCCC[C@H]1O)c1cccc2[nH]c(-c3cccs3)nc12` as the compound, how does the “Percent Effect” value read?
**A.** -57.07%

**Q.** With `CS(=O)(=O)NCC1CCCCN1Cc1ccccc1C#N` (stereo unspecified) as the compound, how does the “Percent Effect” value read?
**A.** -35.93%

**Q.** Which “Percent Effect” value does the source give for `COC(C)Cc1nc(-c2cnn3c(C)cc(C)nc23)no1` (stereo unspecified) here?
**A.** -0.05951%

**Q.** For `CC(C)n1[nH]c(=O)c2c1NC(=O)CC2c1ccncc1` (stereo unspecified), which “Percent Effect” value is on record?
**A.** -11.96%

**Q.** Which “Percent Effect” value does the source give for `COc1ccc(CN2C[C@H]3CCC[C@@H](CN(C)C)[C@H]3C2)cn1.O=C(O)C(F)(F)F.O=C(O)C(F)(F)F` here?
**A.** 48.48%

**Q.** With `CSCC[C@H](NC(=O)CCn1ccc2c(Cl)cccc21)C(=O)O` as the compound, how does the “Percent Effect” value read?
**A.** -54.73%

**Q.** `CCN1CCC2(CC1)CC(Nc1ncccn1)CO2` (stereo unspecified) was tested. Which “Percent Effect” value did it give?
**A.** -15.58%

**Q.** With `CCn1c(C2CCN(C(=O)c3cc(CC(C)C)no3)CC2)nn(C)c1=O` as the compound, how does the “Percent Effect” value read?
**A.** -42.91%

**Q.** How did the “Percent Effect” value turn out when `CC(Cn1cccn1)NC(=O)N1CCN(Cc2ccco2)CC1` (stereo unspecified) was run?
**A.** -74.02%

**Q.** How did the “Percent Effect” value turn out when `O=C1NC(c2ccccc2)=N[C@@]12CC[C@@H]1CN(Cc3ccoc3)C[C@@H]12` was run?
**A.** 57.5%

**Q.** For `COCCCN(C)C(=O)c1cccc(Nc2cnccn2)c1`, which “Percent Effect” value is on record?
**A.** -92.25%

**Q.** `O=C(O)C(F)(F)F.O=C(O)C(F)(F)F.O[C@@H]1CCN(CC2CCOC2)[C@H]1Cc1cccnc1` (stereo partly specified) was tested. Which “Percent Effect” value did it give?
**A.** -68.9%

**Q.** How did the “Percent Effect” value turn out when `Cl.N#Cc1ccc(CNCC2(c3ccccc3)CCOCC2)cc1` was run?
**A.** 82.55%

**Q.** With `CN(C)[C@@H]1CCN(c2ncccn2)[C@H]1Cc1ccccc1` as the compound, how does the “Percent Effect” value read?
**A.** 77.2%

**Q.** For `CCNC(=O)C1CCN(c2cc(-c3ccccc3)nc3ccnn23)C1` (stereo unspecified), which “Percent Effect” value is on record?
**A.** -30.81%

**Q.** Which “Percent Effect” value does the source give for `CCN1CCc2nc(N3CCOCC3)nc(NC(C)C)c2C1` here?
**A.** 12.6%

**Q.** How did the “Percent Effect” value turn out when `CC1CS(=O)(=O)CCN1Cc1ccccc1N(C)C` (stereo unspecified) was run?
**A.** -5.29%

**Q.** `Cc1nccn1-c1ccc(C(C)NCc2ncc[nH]2)cc1` (stereo unspecified) was tested. Which “Percent Effect” value did it give?
**A.** -35.75%

**Q.** How did the “Percent Effect” value turn out when `CCc1nnc(CN2CCN(c3cccc(OC)c3)C(=O)C2)o1` was run?
**A.** -165.5%

**Q.** `CC(C)OCCC(=O)N1CCN(CC(O)c2ccccc2)CC1` (stereo unspecified) was tested. Which “Percent Effect” value did it give?
**A.** -51.21%

**Q.** Which “Percent Effect” value does the source give for `CCCc1nc(N2CCSCC2)c2c(n1)c(C)nn2CC` here?
**A.** -63.17%

**Q.** How did the “Percent Effect” value turn out when `Cc1nccn1CCC1CCCCN1C(=O)c1ccc2[nH]nnc2c1` (stereo unspecified) was run?
**A.** -19.01%

**Q.** How did the “Percent Effect” value turn out when `COc1ccccc1N1CCC(CNCc2cccc(OC)c2OC)C1` (stereo unspecified) was run?
**A.** 55.95%

**Q.** Which “Percent Effect” value does the source give for `Cc1cccc(N2CCC(N3CCC4(CCCNC4=O)C3)CC2)c1C` (stereo unspecified) here?
**A.** 41%

**Q.** How did the “Percent Effect” value turn out when `CC(=O)Nc1nc(C(=O)NCc2ccc(OC(C)C)nc2)cs1` was run?
**A.** -75.22%

**Q.** For `CC(C)[C@H](N)c1nnc(SCC(=O)Nc2ccc(Br)cc2)o1.Cl`, which “Percent Effect” value is on record?
**A.** -137.1%

**Q.** How did the “Percent Effect” value turn out when `CCOCC1CN(S(=O)(=O)CC)Cc2cnn(CC3CC3)c21.O=C(O)C(F)(F)F` (stereo unspecified) was run?
**A.** -13.24%

**Q.** `c1ccc(-c2cnc(CN3CCn4c(nnc4C4CC4)C3)o2)cc1` was tested. Which “Percent Effect” value did it give?
**A.** -11.2%

**Q.** For `Cc1cccnc1CNC(=O)N(CCCO)C1CCc2ccccc21` (stereo unspecified), which “Percent Effect” value is on record?
**A.** -23.18%

**Q.** `CC(Cn1cccn1)NC(=O)NCc1ccnc(OC2CCCC2)c1` (stereo unspecified) was tested. Which “Percent Effect” value did it give?
**A.** -91.81%

**Q.** How did the “Percent Effect” value turn out when `CN(C)CCn1c2c(ccc1=O)CCN(C(=O)c1ccoc1)CC2.O=C(O)C(F)(F)F` was run?
**A.** -90.05%

**Q.** With `CSCCC(NC(=O)c1nc(SC)ncc1Cl)C(=O)O` (stereo unspecified) as the compound, how does the “Percent Effect” value read?
**A.** -13.47%

**Q.** For `CO[C@@H]1CCN(Cc2ccoc2)[C@@H]2CN(Cc3ccco3)C[C@@H]21.O=C(O)C(F)(F)F.O=C(O)C(F)(F)F`, which “Percent Effect” value is on record?
**A.** 46.48%

**Q.** With `COc1ccc(-c2cc(N)ccn2)c(OC)c1OC` as the compound, how does the “Percent Effect” value read?
**A.** -13%

**Q.** Which “Percent Effect” value does the source give for `CC(C)(N)C(=O)N1CCCC1c1cncc(Oc2ccccc2)n1` (stereo unspecified) here?
**A.** 77.57%

**Q.** Which “Percent Effect” value does the source give for `CN1CC(=O)N(c2ccccc2)CC12CCN(C(=O)CC1CC1)C2.O=C(O)C(F)(F)F` (stereo unspecified) here?
**A.** -38.66%

**Q.** Which “Percent Effect” value does the source give for `CN1CCn2c(-c3ccccc3)cnc2C12CCN(CC1CC1)CC2.O=C(O)C(F)(F)F.O=C(O)C(F)(F)F.O=C(O)C(F)(F)F` here?
**A.** 80.28%

**Q.** With `Cc1cc(NCC2CC(=O)Nc3ccccc32)nc(C)n1` (stereo unspecified) as the compound, how does the “Percent Effect” value read?
**A.** -157%

**Q.** `O=C(Cn1ccc2c(Cl)cccc21)N1CCCC1` was tested. Which “Percent Effect” value did it give?
**A.** -3.751%

**Q.** For `CO[C@H]1CCN(Cc2nccs2)C[C@@H]1Cc1ccccc1`, which “Percent Effect” value is on record?
**A.** -31.89%

**Q.** `Cc1cc(C)cc(S(=O)(=O)NCC2CNCCOC2)c1` (stereo unspecified) was tested. Which “Percent Effect” value did it give?
**A.** 6.797%

**Q.** How did the “Percent Effect” value turn out when `Cc1nc(C2CCCNC2)cc(N(Cc2nccn2C)C2CC2)n1` (stereo unspecified) was run?
**A.** 7.981%

**Q.** With `CSc1nc2ncc3c(=O)n(CCN4CCCCC4)ccc3n2n1` as the compound, how does the “Percent Effect” value read?
**A.** -81.14%
